In all, about 2,100 compounds went through this assay and about 770 (37%) were called active.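 Rule for the calls: active = by-eye trace score of 1 for enhancers or -1 for inhibitors, so actives lie on both sides (some results past the limit were not filed as active); inactive = score 0, or 3 fluorescent, or 4 baseline rise.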 This is one part of the list.

Sequence of G protein-activated inward rectifier potassium channel 2 (Homo sapiens) + G protein-activated inward rectifier potassium channel 1 (Homo sapiens) (P48051 whole entry, looked up): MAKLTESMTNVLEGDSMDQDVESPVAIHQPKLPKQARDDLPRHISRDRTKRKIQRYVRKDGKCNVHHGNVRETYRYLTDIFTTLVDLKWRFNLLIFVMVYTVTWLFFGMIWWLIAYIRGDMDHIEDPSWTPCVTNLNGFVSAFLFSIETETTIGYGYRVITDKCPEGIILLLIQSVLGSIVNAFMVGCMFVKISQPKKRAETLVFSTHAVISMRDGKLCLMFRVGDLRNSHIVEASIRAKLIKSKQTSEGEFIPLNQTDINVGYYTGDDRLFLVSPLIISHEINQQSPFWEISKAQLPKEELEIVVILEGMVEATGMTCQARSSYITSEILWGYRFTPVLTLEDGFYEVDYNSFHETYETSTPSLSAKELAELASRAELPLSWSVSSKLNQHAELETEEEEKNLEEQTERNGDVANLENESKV
Sequence of G protein-activated inward rectifier potassium channel 2 (Homo sapiens) + G protein-activated inward rectifier potassium channel 1 (Homo sapiens) (P48549 whole entry, looked up): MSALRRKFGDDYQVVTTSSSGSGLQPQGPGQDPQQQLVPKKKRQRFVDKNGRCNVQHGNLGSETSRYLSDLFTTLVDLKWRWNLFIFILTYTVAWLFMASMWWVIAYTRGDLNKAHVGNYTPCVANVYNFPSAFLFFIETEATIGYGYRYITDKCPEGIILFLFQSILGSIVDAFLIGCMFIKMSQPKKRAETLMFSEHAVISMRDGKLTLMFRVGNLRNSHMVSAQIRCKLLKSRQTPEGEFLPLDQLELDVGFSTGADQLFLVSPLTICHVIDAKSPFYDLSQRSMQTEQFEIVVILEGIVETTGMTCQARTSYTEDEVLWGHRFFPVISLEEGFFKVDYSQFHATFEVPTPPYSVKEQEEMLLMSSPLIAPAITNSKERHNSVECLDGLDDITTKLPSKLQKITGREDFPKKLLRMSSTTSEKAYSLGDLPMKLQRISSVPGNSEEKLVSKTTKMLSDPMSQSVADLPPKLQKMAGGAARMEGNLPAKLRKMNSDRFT

The experiment has as its target G protein-activated inward rectifier potassium channel 2 (Homo sapiens) + G protein-activated inward rectifier potassium channel 1 (Homo sapiens) (UniProt P48051+P48549). Description: GIRK1/2 thallium flux modulators, retest, confirmation, cell-based, HEK293 rmGlu8/hGIRK1/2, FluoZin-2 (AID 623911). The conditions noted are these: HEK293 rmGlu8/hGIRK1/2, thallium flux FluoZin-2; actives lie on both sides; glutamate co-added at its EC20 level.
Take `CCOC(=O)CSc1cccc2cccnc12`: the manual score was 0 (inactive). For `CC1Cc2ccccc2N1C(=S)NC(=O)c1ccc(Cl)cc1Cl` (centres undefined) the value was 1 (active); for `CC1CCCC(NC(=S)NC(=O)c2ccccc2Br)C1C` (centres undefined), 0 (inactive).

In the case of `O=C(COc1ccc2ccccc2c1CN1CCOCC1)N1CCc2ccccc21`, the manual score was -1 (active).

On to `O=C(COc1ccccc1)NC(=S)Nc1cccc([N+](=O)[O-])c1`, for which the manual score is 1 (active).

In the case of `CCc1cc2c(=O)n(CC)c(SC(C)C(=O)Nc3c(C)n(C)n(-c4ccccc4)c3=O)nc2s1` (centres undefined), the manual score is 0 (inactive). In the case of `N=c1oc2ccc3ccccc3c2cc1-c1nc(-c2ccccc2)cs1`, the manual score was 3 (inactive). The figure for `CC1CN(C(=O)C2CCCCC2)C(C)CN1C(=O)C1CCCCC1` (centres undefined) is 0 (inactive); for `Cc1ccc(C)c(OCC(O)CN2C(C)CCCC2C)c1` (centres undefined) it is -1 (active). On to `CCn1c(SCC(=O)NC(=O)NCc2ccco2)nc2sc(C)c(C)c2c1=O`, for which the manual score is 1 (active). For `COc1cccc(CNCCNC(=O)c2ccco2)c1OC` the value was 0 (inactive); for `O=C(Oc1ccccc1)c1cccc(COC(=O)c2cnccn2)c1`, 0 (inactive); for `O=C1CN(C(=O)CSc2nc3cc(Cl)ccc3c(=O)n2Cc2ccccc2)c2ccccc2N1`, 1 (active). The figure for `c1ccc2c(N3CCCCCC3)nc(-c3ccncc3)nc2c1` is -1 (active). For `Cc1nn(CC(=O)Nc2ccc(Cl)c(S(=O)(=O)N(C)C)c2)c(C)c1[N+](=O)[O-]` the value was 1 (active).

Take `O=C1CC(C(=O)Nc2ccc(Br)cc2)C2(CCCC2)O1` (centres undefined): the manual score is 1 (active). For `O=C(Nc1cccc(S(=O)(=O)c2cccc(NC(=O)C3CC3)c2)c1)C1CC1` the value was 0 (inactive); for `O=C(NC(=S)Nc1ccc(N2CCOCC2)cc1)c1cccc(Cl)c1`, 0.5 (inactive); for `O=C(COc1ccc(Cl)cc1Cl)Nc1ccccn1`, 0 (inactive). Take `N#CC1(Cc2ccc([N+](=O)[O-])cc2)c2ccccc2C=CN1C(=O)c1ccccc1` (centres undefined): the manual score is 0 (inactive).

`Cc1ccc(NC(=O)c2cc(NC(=O)CCC(=O)O)ccc2N2CCCCC2)cc1`: the manual score is 0 (inactive). For `O=C(NC(=S)Nc1ccccc1N1CCCC1)c1ccccc1[N+](=O)[O-]` the value was 0 (inactive); for `CCn1c(=S)[nH]c2cc(C(=O)OC)ccc2c1=O`, 0.5 (inactive); for `CCOC(=O)c1nn(-c2ccc(F)cc2)c(C)c1C(C)=O`, 0 (inactive). As to `Clc1ccccc1-c1nn2c(COc3ccccc3)nnc2s1`, the manual score was 0 (inactive). The figure for `CCC(=O)Oc1oc(-c2ccccc2)nc1C=Nc1ccccc1OC` is 0 (inactive); for `O=C(Nc1ccc(Cl)cc1)NC1CCCCC1Cc1ccco1` (centres undefined) it is 1 (active).

In the case of `C=CCNC(=O)NC(=S)c1ccccc1`, the manual score is 0 (inactive). The figure for `CN(Cc1ccccc1)C(=S)NC(=O)C1CCCCC1` is 0 (inactive).

These data come from PubChem BioAssay AID623911 (Vanderbilt High Throughput Screening Facility, 2012).
